# ± gives the standard deviation of the averaged measurements.
# Assays:
# Assay in all cases: promoter activity interaction Z-score (Lux/OD deviation from empty-vector control); higher = stronger promoter induction by the compound
# [1] = system: E. coli BW25113 soxSp lux reporter
# Procedure, shortened: (§1)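 Every compound was given at four 1:2 dilutions, in biological duplicates, to E. coli BW25113 carrying low-copy luxCDABE promoter reporters in wild-type or single-gene deletion backgrounds. Growth in 40 µl LB Lennox in 384-well plates at 37°C was followed by OD600 and luminescence readings every 30 min for 12 h, integrated over 0–8 h for wild type and 1–9 h for deletion strains, with wells below 10% of the median growth value excluded. Scores are Z-transformed residuals of growth-normalised luminescence fitted against a control.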
# [2] = system: E. coli BW25113 tolCp lux reporter
# Procedure, shortened: as §1
# [3] = system: E. coli BW25113 acrABp lux reporter
# Procedure, shortened: as §1
# [4] = system: E. coli BW25113 micFp lux reporter
# Procedure, shortened: as §1
# [5] = system: E. coli BW25113 ompFp lux reporter
# Procedure, shortened: as §1
# [6] = system: E. coli BW25113 robp lux reporter
# Procedure, shortened: as §1
# [7] = 9.8 µg/ml, genetic background: wild type
# [8] = 9.8 µg/ml, genetic background: ΔmarA
# [9] = 9.8 µg/ml, genetic background: Δrob
# [10] = 9.8 µg/ml, genetic background: ΔsoxS
# [11] = 19.5 µg/ml, genetic background: wild type
# [12] = 19.5 µg/ml, genetic background: ΔmarA
# [13] = 19.5 µg/ml, genetic background: Δrob
# [14] = 19.5 µg/ml, genetic background: ΔsoxS
# [15] = 39 µg/ml, genetic background: wild type
# [16] = 39 µg/ml, genetic background: ΔmarA
# [17] = 39 µg/ml, genetic background: Δrob
# [18] = 39 µg/ml, genetic background: ΔsoxS
# [19] = 0.048 µg/ml, genetic background: wild type
# [20] = 0.048 µg/ml, genetic background: ΔmarA
# [21] = 0.048 µg/ml, genetic background: Δrob
# [22] = 0.048 µg/ml, genetic background: ΔsoxS
# [23] = 0.1 µg/ml, genetic background: wild type
# [24] = 0.1 µg/ml, genetic background: ΔmarA
# [25] = 0.1 µg/ml, genetic background: Δrob
# [26] = 0.1 µg/ml, genetic background: ΔsoxS
# [27] = 0.19 µg/ml, genetic background: wild type
# [28] = 0.19 µg/ml, genetic background: ΔmarA
# [29] = 0.19 µg/ml, genetic background: Δrob
# [30] = 0.19 µg/ml, genetic background: ΔsoxS
# [31] = 0.38 µg/ml, genetic background: wild type
# [32] = 0.38 µg/ml, genetic background: ΔsoxS
smiles,measurement,setting,value
c1ccc(-c2ccccn2)nc1 [2-2-Bipyridyl],promoter activity interaction Z-score,[1]; [7],0.0863 ± 0.015
same,promoter activity interaction Z-score,[1]; [8],0.104 ± 0.016
same,promoter activity interaction Z-score,[1]; [9],-0.0121 ± 0.077
same,promoter activity interaction Z-score,[1]; [10],-0.208 ± 0.27
same,promoter activity interaction Z-score,[1]; [11],-0.706 ± 0.15
same,promoter activity interaction Z-score,[1]; [12],-0.407 ± 0.018
same,promoter activity interaction Z-score,[1]; [13],-0.63 ± 0.12
same,promoter activity interaction Z-score,[1]; [14],-0.64 ± 0.078
same,promoter activity interaction Z-score,[1]; [15],-1.84 ± 0.052
same,promoter activity interaction Z-score,[1]; [16],-1.08 ± 0.22
same,promoter activity interaction Z-score,[1]; [17],-1.495 ± 0.0068
same,promoter activity interaction Z-score,[1]; [18],-1.14 ± 0.73
same,promoter activity interaction Z-score,[2]; [7],-0.433 ± 0.08
same,promoter activity interaction Z-score,[2]; [8],-0.587 ± 0.68
same,promoter activity interaction Z-score,[2]; [9],-0.425 ± 0.56
same,promoter activity interaction Z-score,[2]; [10],0.264 ± 0.45
same,promoter activity interaction Z-score,[2]; [11],-1.32 ± 0.36
same,promoter activity interaction Z-score,[2]; [12],-0.963 ± 0.81
same,promoter activity interaction Z-score,[2]; [13],-0.8 ± 0.27
same,promoter activity interaction Z-score,[2]; [14],-0.588 ± 0.17
same,promoter activity interaction Z-score,[2]; [15],-0.831 ± 0.2
same,promoter activity interaction Z-score,[2]; [16],-1.07 ± 0.4
same,promoter activity interaction Z-score,[2]; [17],0.715 ± 0.83
same,promoter activity interaction Z-score,[2]; [18],1.8 ± 1.5
CCC(C)CCCC(=O)N[C@@H](CCN)C(=O)N[C@H](C(=O)N[C@@H](CCN)C(=O)N[C@H]1CCNC(=O)[C@H]([C@@H](C)O)NC(=O)[C@H](CCN)NC(=O)[C@H](CCN)NC(=O)[C@H](CC(C)C)NC(=O)[C@@H](CC(C)C)NC(=O)[C@H](CCN)NC1=O)[C@@H](C)O (some centres not stated) [Colistin],promoter activity interaction Z-score,[3]; [19],0.00962 ± 0.11
same,promoter activity interaction Z-score,[3]; [20],-0.167 ± 0.31
same,promoter activity interaction Z-score,[3]; [21],0.139 ± 0.096
same,promoter activity interaction Z-score,[3]; [22],0.0289 ± 0.14
same,promoter activity interaction Z-score,[3]; [23],0.308 ± 0.22
same,promoter activity interaction Z-score,[3]; [24],0.524 ± 0.34
same,promoter activity interaction Z-score,[3]; [25],0.0214 ± 0.021
same,promoter activity interaction Z-score,[3]; [26],-0.00861 ± 0.23
same,promoter activity interaction Z-score,[3]; [27],0.246 ± 0.16
same,promoter activity interaction Z-score,[3]; [28],-0.482 ± 0.29
same,promoter activity interaction Z-score,[3]; [29],0.192 ± 0.051
same,promoter activity interaction Z-score,[3]; [30],-0.0737 ± 0.12
same,promoter activity interaction Z-score,[3]; [31],0.607 ± 0.1
same,promoter activity interaction Z-score,[3]; [32],2.31 ± 2.5
same,promoter activity interaction Z-score,[4]; [19],-0.359 ± 0.049
same,promoter activity interaction Z-score,[4]; [20],0.0434 ± 0.083
same,promoter activity interaction Z-score,[4]; [21],0.0506 ± 0.077
same,promoter activity interaction Z-score,[4]; [22],-0.14 ± 0.12
same,promoter activity interaction Z-score,[4]; [23],-0.48 ± 0.39
same,promoter activity interaction Z-score,[4]; [24],-0.0509 ± 0.014
same,promoter activity interaction Z-score,[4]; [25],0.0439 ± 0.063
same,promoter activity interaction Z-score,[4]; [26],-0.113 ± 0.06
same,promoter activity interaction Z-score,[4]; [27],-0.562 ± 0.18
same,promoter activity interaction Z-score,[4]; [28],-0.217 ± 0.25
same,promoter activity interaction Z-score,[4]; [29],-0.229 ± 0.24
same,promoter activity interaction Z-score,[4]; [30],-0.514 ± 0.082
same,promoter activity interaction Z-score,[4]; [31],-0.607 ± 0.2
same,promoter activity interaction Z-score,[5]; [19],-0.346 ± 0.26
same,promoter activity interaction Z-score,[5]; [20],-0.0916 ± 0.57
same,promoter activity interaction Z-score,[5]; [21],-0.0368 ± 0.43
same,promoter activity interaction Z-score,[5]; [22],0.093 ± 0.28
same,promoter activity interaction Z-score,[5]; [23],-0.267 ± 0.43
same,promoter activity interaction Z-score,[5]; [24],0.449 ± 0.06
same,promoter activity interaction Z-score,[5]; [25],0.19 ± 0.37
same,promoter activity interaction Z-score,[5]; [26],0.15 ± 0.24
same,promoter activity interaction Z-score,[5]; [27],0.073 ± 0.018
same,promoter activity interaction Z-score,[5]; [28],0.452 ± 0.48
same,promoter activity interaction Z-score,[5]; [29],-0.296 ± 0.74
same,promoter activity interaction Z-score,[5]; [30],-0.0443 ± 0.14
same,promoter activity interaction Z-score,[5]; [31],0.0453 ± 0.83
same,promoter activity interaction Z-score,[5]; [32],1.11
same,promoter activity interaction Z-score,[6]; [19],0.161 ± 0.5
same,promoter activity interaction Z-score,[6]; [20],-0.748 ± 0.18
same,promoter activity interaction Z-score,[6]; [21],0.308 ± 0.074
same,promoter activity interaction Z-score,[6]; [22],0.602 ± 0.38
same,promoter activity interaction Z-score,[6]; [23],0.156 ± 0.63
same,promoter activity interaction Z-score,[6]; [24],-0.00162 ± 0.4
same,promoter activity interaction Z-score,[6]; [25],-0.329 ± 0.5
same,promoter activity interaction Z-score,[6]; [26],1.13 ± 0.73
same,promoter activity interaction Z-score,[6]; [27],0.641 ± 1.4
same,promoter activity interaction Z-score,[6]; [28],-0.0677 ± 0.0062
same,promoter activity interaction Z-score,[6]; [29],-0.869 ± 0.76
same,promoter activity interaction Z-score,[6]; [30],-0.113 ± 0.049
same,promoter activity interaction Z-score,[6]; [31],-1.15 ± 0.17
same,promoter activity interaction Z-score,[6]; [32],-1.35 ± 0.85
same,promoter activity interaction Z-score,[1]; [19],-0.0522 ± 0.2
same,promoter activity interaction Z-score,[1]; [20],0.182 ± 0.078
same,promoter activity interaction Z-score,[1]; [21],0.268 ± 0.048
same,promoter activity interaction Z-score,[1]; [22],0.235 ± 0.097
same,promoter activity interaction Z-score,[1]; [23],-0.219 ± 0.34
same,promoter activity interaction Z-score,[1]; [24],0.306 ± 0.074
same,promoter activity interaction Z-score,[1]; [25],0.144 ± 0.06
same,promoter activity interaction Z-score,[1]; [26],0.368 ± 0.28
same,promoter activity interaction Z-score,[1]; [27],-0.09 ± 0.072
same,promoter activity interaction Z-score,[1]; [28],0.135 ± 0.0049
same,promoter activity interaction Z-score,[1]; [29],-0.469 ± 0.47
same,promoter activity interaction Z-score,[1]; [30],0.108 ± 0.33
same,promoter activity interaction Z-score,[1]; [31],-0.417 ± 0.57
same,promoter activity interaction Z-score,[1]; [32],-0.517
same,promoter activity interaction Z-score,[2]; [19],-0.508 ± 0.048
same,promoter activity interaction Z-score,[2]; [20],-0.536 ± 0.12
same,promoter activity interaction Z-score,[2]; [21],0.211 ± 0.004
same,promoter activity interaction Z-score,[2]; [22],0.982 ± 0.44
same,promoter activity interaction Z-score,[2]; [23],-0.675 ± 0.32
same,promoter activity interaction Z-score,[2]; [24],0.378 ± 0.075
same,promoter activity interaction Z-score,[2]; [25],-0.935 ± 0.56
same,promoter activity interaction Z-score,[2]; [26],0.791 ± 0.7
same,promoter activity interaction Z-score,[2]; [27],-0.155 ± 0.13
same,promoter activity interaction Z-score,[2]; [28],-1.61 ± 0.11
same,promoter activity interaction Z-score,[2]; [29],-0.925 ± 0.63
same,promoter activity interaction Z-score,[2]; [30],-0.699 ± 0.78
same,promoter activity interaction Z-score,[2]; [31],-0.255 ± 0.42
same,promoter activity interaction Z-score,[2]; [32],-0.469 ± 0.66

# Source: the supplement of paper PMC12282887
